# Compounds without any hit were thinned out: in the full panel of roughly 83,000, 20% have a hit.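 How to read the values: 0–100, growth inhibition (40 = 60% inhibited); 0, no net growth; -100 to 0, cell death (-40 = 40% of starting cells died; -100 = all dead).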 Values without a mark were called inactive. Activity calls are given as the source filed them. Rule for the calls: active = growth percent below 10; inactive = the rest.
# Columns and labels:
# Experiment in all cases: NCI-60 one-dose screen, 48 h (100 = growth as untreated, 0 = no growth, -100 = all killed)
# Conditions in all cases: 10 µM unless noted
# NCI-H23 lung = system: NCI-H23 lung
# NCI-H226 lung = system: NCI-H226 lung
# NCI-H322M lung = system: NCI-H322M lung
# HOP-62 NSCLC = system: HOP-62 NSCLC
# NCI-H460 lung = system: NCI-H460 lung
# HOP-92 NSCLC = system: HOP-92 NSCLC
# NCI-H522 lung = system: NCI-H522 lung
# A549/ATCC NSCLC = system: A549/ATCC NSCLC
# 786-0 renal = system: 786-0 renal
# COLO 205 colon = system: COLO 205 colon
# DU-145 prostate = system: DU-145 prostate
# K-562 leukemia = system: K-562 leukemia
# MALME-3M melanoma = system: MALME-3M melanoma
# MDA-MB-231 breast = system: MDA-MB-231 breast
# RXF 393 renal = system: RXF 393 renal
# SF-268 CNS = system: SF-268 CNS
# SF-295 CNS = system: SF-295 CNS
# SF-539 CNS = system: SF-539 CNS
# UACC-257 melanoma = system: UACC-257 melanoma
SMILES,growth (NCI-H23 lung),growth (NCI-H226 lung),growth (NCI-H322M lung),growth (HOP-62 NSCLC),growth (NCI-H460 lung),growth (HOP-92 NSCLC),growth (NCI-H522 lung),growth (A549/ATCC NSCLC),growth (786-0 renal),growth (COLO 205 colon),growth (DU-145 prostate),growth (K-562 leukemia),growth (MALME-3M melanoma),growth (MDA-MB-231 breast),growth (RXF 393 renal),growth (SF-268 CNS),growth (SF-295 CNS),growth (SF-539 CNS),growth (UACC-257 melanoma)
Clc1ccc(-c2cn(-c3ccccc3)c(-c3ccccc3)n2)cc1,85.2%,80.9%,95.9%,76.9%,104%,68.7%,55.2%,71.3%,81.3%,107%,93.9%,18.4%,111%,98.9%,132%,96.9%,98.8%,102%,173%
CCCCCCCCCCCCCCCCCC1=NCCN1C(=O)OCCO,76.9%,78.5%,51.1%,52.6%,7.14% (active),56.5%,11.1%,-72.4% (active),87.2%,-72.9% (active),-3.11% (active),1.39% (active),94%,-25.6% (active),49.8%,31.4%,23.3%,-25.7% (active),62.9%
COc1ccc(-c2cc(-c3ccc(Nc4nc(Nc5ccccc5)nc(Nc5ccc(Cl)cc5)n4)cc3)nc(N)n2)cc1,56.6%,81.2%,83.3%,57.2%,61.6%,37.6%,76.3%,79.5%,51.5%,68.4%,100%,23.7%,79.2%,49%,75.6%,75.8%,64.1%,76.9%,77.1%
COc1cc(C2CC(c3ccc(Nc4nc(Nc5ccc(F)cc5)nc(Nc5ccc(Cl)cc5)n4)cc3)=NN2C(C)=O)cc(OC)c1OC (centres undefined),68.8%,67.9%,84.8%,72.3%,77.9%,51.8%,73.8%,50.8%,87.2%,58%,110%,44.2%,67.9%,77.8%,71.5%,90.4%,339%,84.6%,122%
NS(=O)(=O)c1cn(-c2ncnc3nc[nH]c23)ccc1=O,94.2%,78%,94.5%,94.9%,112%,82.7%,51.2%,36%,96.9%,100%,103%,84.6%,82.9%,89.3%,130%,93.3%,49.3%,105%,138%
Cc1nc(Nc2ccc(NC(=S)Nc3ccccc3)cc2)nc2nc(Nc3cccc(Cl)c3)[nH]c(=O)c12,92.4%,99.2%,183%,91.7%,114%,60.4%,34.4%,86.1%,98.7%,122%,123%,71.8%,120%,84.7%,-12.9% (active),104%,116%,67.5%,98.9%
COc1ccc(NC(=O)C(=O)c2c[nH]c3ccc(F)cc23)cc1,97.8%,101%,73%,103%,90.7%,99.2%,85.1%,78.7%,56.1%,104%,88.9%,90.6%,115%,95.5%,103%,94.7%,102%,108%,101%
COc1ccc(OC)c(/C=C2\COc3ccc(O)cc3C2=O)c1,104%,98.5%,92.3%,108%,101%,93.7%,38%,101%,96.4%,109%,107%,9.33% (active),81.9%,98.3%,,99.2%,102%,90.5%,99.4%
Cn1ccnc1C(=O)/C=C/c1ccc(C(=O)Nc2ccc(S(F)(F)(F)(F)F)cc2)cc1,17.8%,43.9%,15.4%,24.4%,-4.08% (active),95.8%,42.9%,31.5%,15.9%,9.14% (active),15.6%,2.18% (active),59.6%,22.4%,,15.3%,32.7%,-37.1% (active),42.4%
O=C(O)c1ccccc1C(=O)Nc1ccc(Cl)cc1,99.3%,118%,101%,107%,106%,97.8%,91%,85%,94%,107%,103%,68.6%,109%,104%,128%,94.5%,101%,98.6%,78.3%
CC[C@]1(O)C[C@H]2CN(CCc3c([nH]c4ccccc34)[C@@](C(=O)OC)(c3cc4c(cc3OC)N(C=O)[C@H]3[C@@](O)(C(=O)OC)[C@H](OC(C)=O)[C@]5(CC)C=CCN6CC[C@]43[C@@H]65)C2)C1,290%,28.2%,43.7%,11.7%,-2.68% (active),72.3%,-13.1% (active),16.6%,12.4%,-57.2% (active),-42.5% (active),-0.624% (active),45.4%,-27.1% (active),-36% (active),23.9%,13.6%,-28.7% (active),5.68% (active)
CCCCC1COc2cccc3c(SCC(=O)N(C)c4cccc(Cl)c4)cc[n+]1c23 (centres undefined),99.9%,103%,107%,109%,113%,113%,96.9%,109%,107%,110%,120%,97.8%,104%,101%,,118%,99.3%,97.5%,113%
CCOC(=O)c1sc(-c2ccc(OS(=O)(=O)c3ccc(C(C)(C)C)cc3)c(C=O)c2)nc1C,33.3%,48.5%,93.7%,52%,41.7%,21.1%,22.1%,84.9%,47.2%,72.7%,43.8%,16.1%,45.1%,53.7%,,32.9%,28.6%,45.6%,52%
O=C1C=CC(=Nc2cc(Br)c(O)c(Br)c2)C=C1,78.1%,93.9%,105%,82.1%,109%,29.5%,-14.6% (active),118%,70.2%,113%,102%,12.6%,70.2%,72.6%,,82.7%,101%,86.4%,90.9%
C=C1C(=O)O[C@H]2[C@H]1CC/C(COC(=O)/C=C\C(=O)NCc1ccc(Cn3c(=O)sn(CCCC)c3=O)cc1)=C\CC[C@@]1(C)O[C@@H]21,-61.4% (active),-70.4% (active),35.4%,-35.7% (active),-54.3% (active),-67.7% (active),-44.5% (active),0.708% (active),-76.8% (active),-51.2% (active),-95.5% (active),0.287% (active),-93.3% (active),-84.4% (active),,-64.4% (active),65.1%,-98.9% (active),-52.8% (active)

# From PubChem BioAssay (NCI)
